Assay results: PubChem BioAssay AID940 (Emory University Molecular Libraries Screening Center, 2007)
Values joined by “and” are separate entries in the source; they are usually repeats but may differ in a detail not shown here. Equal values may be shown once. The campaign covered roughly 260,000 compounds. About 2,200 (0.85%) were called active. This is one part of a sample in which actives are shown more often than they occur.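 Rule for the calls: active = compounds whose cAMP rise, as percent of the full-agonist control response, exceeds 60; inactive = the rest.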 The source holds several records for some structures; these can differ, active in one and inactive in another.

These compounds were tested against Prostaglandin E2 receptor EP2 subtype (Homo sapiens) (UniProt P43116) (assay: modulation of human EP2 prostaglandin signaling – cell-based, HTRF cAMP, PGE2 stimulation, primary screen (AID 940;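 note: rat C6 glioma line stably carrying human EP2 under a CMV promoter; the protocol text gives 20 µM as final concentration; 100% = response of wells given 1 µM PGE2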)). Details: EP2-expressing cells, cAMP HTRF FRET, PGE2 co-stimulation; at 25 µM; stronger effect = higher value.
Chain of Prostaglandin E2 receptor EP2 subtype (Homo sapiens) (P43116 whole entry, looked up): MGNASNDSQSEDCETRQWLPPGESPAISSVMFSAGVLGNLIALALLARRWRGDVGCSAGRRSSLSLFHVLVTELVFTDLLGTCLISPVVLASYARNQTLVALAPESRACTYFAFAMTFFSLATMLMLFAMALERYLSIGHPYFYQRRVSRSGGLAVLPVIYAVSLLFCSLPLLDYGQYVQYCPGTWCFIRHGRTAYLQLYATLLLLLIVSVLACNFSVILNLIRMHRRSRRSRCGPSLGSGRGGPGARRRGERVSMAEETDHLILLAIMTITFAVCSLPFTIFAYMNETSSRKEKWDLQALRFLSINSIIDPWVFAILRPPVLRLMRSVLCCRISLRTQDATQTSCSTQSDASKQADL

**Q.** Which induction does the source give for `C[N+]1(C)CCOC(O)(c2ccc(-c3ccc(C4(O)C[N+](C)(C)CCO4)cc3)cc2)C1` (stereo not given) here?
**A.** 27.6% (inactive) and 76.2% (active)

**Q.** With `C=CCc1cc(CN2C3CCC2CC(O)(c2nccn2C)C3)cc(OCC)c1O` (stereo not given) as the compound, how does the induction read?
**A.** -31.8% (inactive)

**Q.** Which induction does the source give for `O=C(CN1C2CCC1CC(O)(c1ccccn1)C2)N1c2ccccc2Sc2ccccc21` (stereo not given) here?
**A.** 8.29% (inactive)

**Q.** Which induction does the source give for `CC(c1ccccc1)(c1ccccc1)c1ccncc1` here?
**A.** 61.2% (active)

**Q.** How did the induction turn out when `O=C1CCCN1C(=O)c1cc(Cl)cc(Cl)c1` was run?
**A.** -0.43% (inactive)

**Q.** For `O=C(CN1C2CCC1CC(O)(c1ccco1)C2)NCc1ccccc1` (stereo not given), which induction is on record?
**A.** -18.4% (inactive)

**Q.** How did the induction turn out when `COc1ccccc1/C=C/CN1C2CCC1CC(O)(c1ccccc1F)C2` (stereo not given) was run?
**A.** -60.2% (inactive)

**Q.** Which induction does the source give for `N#CC1=C(N)Oc2c(c(=O)oc3ccccc23)C1c1cc2c(cc1Cl)OCO2` (stereo not given) here?
**A.** 0.48% (inactive)

**Q.** `OC12CCCCC1CN(Cc1ccnc3ccccc13)CC2` (stereo not given) was tested. Which induction did it give?
**A.** -29.6% (inactive)

**Q.** For `Cc1cccc2cc(CN(Cc3ccco3)C3(c4nnnn4C4CCCC4)CCCCC3)c(=O)[nH]c12`, which induction is on record?
**A.** 24.8% (inactive)
